miR122 inh: raises miR-122 sensor activity in Huh7 cells. Huh7 psiCHECK-miR122 Renilla luciferase sensor, 48 h. activation, % at 12.5 µM. 340,000 compounds, 0.14% hits;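 active = mean activation of 30% or more, with every replicate also reaching 30%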;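 also: 0% = median of neutral control wells and 100% = median of positive control wells; higher luciferase signal means stronger suppression of miR-122 activity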
* hit, by the source's call. The sample as a whole holds a higher share of hits than the screen did.

SMILES | miR122 inh
C[C@@H]1CN([C@@H](C)CO)C(=O)c2cc(-c3cccc(F)c3)cnc2O[C@@H]1CN(C)Cc1cncnc1 | -43
CCCC#Cc1ccc2c(c1)O[C@@H](CN(C)C(=O)c1cccnc1)[C@H](C)CN([C@@H](C)CO)S2(=O)=O | -18
COc1ccccc1-[n+]1c(C)cc(/C=C2\Sc3ccccc3N2C)cc1C | 69*
Cc1ccccc1OCC(=O)NNC(=O)Nc1ccc(Cl)cc1 | -144
CCC(=O)N1C[C@@H](C)[C@H](OC)CN(C)C(=O)c2ccc(NS(C)(=O)=O)cc2OC[C@@H]1C | -5
CCC(=O)Nc1ccc2c(c1)C(=O)N(C)C[C@@H](OC)[C@H](C)CN(Cc1ccccc1OC)[C@H](C)CO2 | -40
C[C@H]1CN([C@@H](C)CO)C(=O)c2cc(C3=CCCCC3)cnc2O[C@@H]1CN(C)CC1CCOCC1 | -3
COCC(=O)Nc1ccc2c(c1)C(=O)N(C)C[C@H](OC)[C@H](C)CN(C(=O)COC)[C@H](C)CO2 | -2
CC(C)C#Cc1ccc2c(c1)O[C@H](CN(C)C(=O)c1ccncc1)[C@@H](C)CN([C@@H](C)CO)S2(=O)=O | 41*
Cc1noc(C)c1NC(=O)N(C)C[C@H]1Oc2ncc(C#CC3CCCCC3)cc2C(=O)N([C@@H](C)CO)C[C@@H]1C | -6
C/C=C/c1ccc2c(c1)O[C@@H](CN(C)C(=O)Cc1ccccn1)[C@H](C)CN([C@H](C)CO)S2(=O)=O | 2
C[C@@H]1CN([C@@H](C)CO)C(=O)c2cc(-c3cccc(F)c3)cnc2O[C@H]1CN(C)S(C)(=O)=O | -3
CCCNC(=O)N(C)C[C@@H]1Oc2cc(C#CC(C)C)ccc2S(=O)(=O)N([C@H](C)CO)C[C@H]1C | -10
O=C(Nc1ccccc1F)N1C[C@H]2[C@@H](c3ccccc31)[C@@H](CO)N2C(=O)c1ccc(F)cc1 | -240
O=C(CCCCCCC(=O)Nc1ccccc1)NO | -232
C[C@H]1CN([C@@H](C)CO)C(=O)c2cc(C#CC3(O)CCCC3)cnc2O[C@@H]1CN(C)S(=O)(=O)c1cccc(F)c1 | 7
CCCNC(=O)C[C@@H]1CC[C@H]2[C@H](COc3ccc(NC(=O)Cc4cccs4)cc3C(=O)N2C)O1 | -207
CN1C(=O)c2cc(NS(=O)(=O)c3ccc(Cl)cc3)ccc2OC[C@@H]2O[C@H](CC(=O)N3CCc4ccccc4C3)CC[C@H]21 | 33*
COc1cccc(NS(=O)(=O)c2cc(C)sc2C)c1 | -121
CN1[C@@H](CO)[C@@H]2c3ccccc3N(C(=O)Nc3cc(F)ccc3F)C[C@@H]21 | 33*
C[C@@H]1CN([C@@H](C)CO)S(=O)(=O)c2ccc(C#Cc3ccccc3F)cc2O[C@@H]1CN(C)C(=O)Cc1ccccc1 | 7
CC(=O)N(C)C[C@@H]1Oc2cc(C#CC3CCCCC3)ccc2S(=O)(=O)N([C@H](C)CO)C[C@H]1C | 1
C[C@@H]1CN([C@@H](C)CO)S(=O)(=O)c2ccc(-c3ccncc3)cc2O[C@@H]1CN(C)C(=O)C1CC1 | 2
Cc1noc(C)c1NC(=O)N(C)C[C@@H]1Oc2ncc(C#Cc3cccc(F)c3)cc2C(=O)N([C@H](C)CO)C[C@@H]1C | 11
CO[C@H]1CN(C)C(=O)c2cc(NC(=O)Cc3ccccc3)ccc2OC[C@H](C)N(C)C[C@@H]1C | -2
SMILES | miR122 inh
C[C@H]1CN([C@@H](C)CO)S(=O)(=O)c2ccc(-c3ccc(F)cc3)cc2O[C@@H]1CN(C)C(=O)C1CCOCC1 | -19
CO[C@H]1CN(C)C(=O)c2ccc(NC(=O)c3ccccc3)cc2OC[C@H](C)N(C)C[C@@H]1C | -5
CC(C)C#Cc1ccc2c(c1)O[C@H](CN(C)C(=O)CC1CC1)[C@@H](C)CN([C@@H](C)CO)S2(=O)=O | -7
C[C@@H]1CN([C@@H](C)CO)C(=O)c2cc(/C=C/c3ccccc3)cnc2O[C@@H]1CN(C)C(=O)C1CCC1 | -2
C[C@H](CO)N1C[C@H](C)[C@H](CN(C)Cc2ccc(C(=O)Nc3ccccc3N)cc2)Oc2ccc(NS(=O)(=O)c3cccs3)cc2CC1=O | -104
C[C@@H]1CN([C@@H](C)CO)S(=O)(=O)c2ccc(/C=C/c3ccccc3)cc2O[C@@H]1CN(C)C(=O)Nc1cccc(F)c1 | -35
CC(C)C#Cc1ccc2c(c1)O[C@H](CN(C)C(=O)Nc1ccccc1)[C@@H](C)CN([C@@H](C)CO)S2(=O)=O | -101
C[C@@H]1CN([C@H](C)CO)S(=O)(=O)c2ccc(C#C[C@@H](C)O)cc2O[C@H]1CN(C)C | -6
O=C(COc1ccc(/C=N/NS(=O)(=O)c2ccccc2)cc1)Nc1ccc(F)cc1 | 36*
C[C@@H]1CN([C@H](C)CO)S(=O)(=O)c2ccc(-c3ccncc3)cc2O[C@H]1CN(C)Cc1ccccc1 | -8

Source: PubChem
